Results as given in PubChem BioAssay (EPA / NIEHS).
The source made the active and inactive calls. The calls were made as follows: active = hit-call score of the fitted dose curve at least 0.9, where 1 is the maximum; inactive = score below 0.9.

Columns and labels:
Settings in all cases: mRNA level, 48 h; actives raise or lower the signal
[1] = read-out: Potassium channel subfamily K member 1 (KCNK1), KCNK1 (gene 3775); assay: LTEA_HepaRG_KCNK1: Life Technologies and Expression Analysis (LTEA) Assay for Potassium channel subfamily K member 1 (KCNK1) using HepaRG (AID 2283511)
Procedure, shortened: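 KCNK1 transcript measured by TaqMan qRT-PCR against three housekeeping genes, after HepaRG cells were treated 48 h with eight half-log concentrations (top 100 uM, 0.5% DMSO). Curves fitted bidirectionally relative to vehicle.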

[2] = read-out: Keratin 19 (KRT19), KRT19 (gene 3880); assay: LTEA_HepaRG_KRT19: Life Technologies and Expression Analysis (LTEA) Assay for Keratin 19 (KRT19) using HepaRG (AID 2283512)
Procedure, shortened: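 Differentiated HepaRG cells in serum-free induction medium, exposed 48 h in duplicate to 8 half-log concentrations up to 100 uM in 0.5% DMSO. KRT19 mRNA by qRT-PCR, normalized to ACTB, GAPDH, POLR2A; bidirectional fit vs DMSO.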

[3] = read-out: JUN Transcription Factor, JUN (gene 3725); assay: LTEA_HepaRG_JUN: Life Technologies and Expression Analysis (LTEA) Assay for JUN Transcription Factor using HepaRG (AID 2283513)
Procedure, shortened: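 HepaRG, 48 h exposure, 8-pt half-log series top 100 uM, 0.5% DMSO, duplicate. JUN mRNA by qRT-PCR (Fluidigm), housekeeping-normalized (ACTB/GAPDH/POLR2A); bidirectional curve fit vs DMSO baseline.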

[4] = read-out: Lipase C (LIPC), LIPC (gene 3990); assay: LTEA_HepaRG_LIPC: Life Technologies and Expression Analysis (LTEA) Assay for Lipase C (LIPC) using HepaRG (AID 2283514)
Procedure, shortened: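 LIPC expression was quantified by qRT-PCR against three housekeeping genes (ACTB, GAPDH, POLR2A). Differentiated human HepaRG cells received eight half-log doses (top 100 uM, 0.5% DMSO) in duplicate for 48 h; fitting bidirectional relative to DMSO.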

[5] = read-out: Lipoprotein lipase (LPL), LPL (gene 4023); assay: LTEA_HepaRG_LPL: Life Technologies and Expression Analysis (LTEA) Assay for Lipoprotein lipase (LPL) using HepaRG (AID 2283515)
Procedure, shortened: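 LPL transcript levels quantified by TaqMan qRT-PCR against three housekeeping genes after 48 h chemical treatment of HepaRG cells. Eight-point half-log series from 100 uM in 0.5% DMSO, tested in duplicate; bidirectional fitting versus vehicle.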

[6] = read-out: MicroRNA 122 (MIR122), gene 406906; assay: LTEA_HepaRG_MIR122: Life Technologies and Expression Analysis (LTEA) Assay for MicroRNA 122 (MIR122) using HepaRG (AID 2283516); also: the transcript read is the microRNA miR-122
Procedure, shortened: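 qRT-PCR read-out (TaqMan, Fluidigm array), normalized to three housekeeping genes; HepaRG cells dosed 48 h at 8 concentrations up to 100 uM in 0.5% DMSO, duplicate; gain or loss fitted against DMSO baseline.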

[7] = read-out: matrix metalloproteinase-10 (MMP10), MMP10 (gene 4319); assay: LTEA_HepaRG_MMP10: Life Technologies and Expression Analysis (LTEA) Assay for matrix metalloproteinase-10 (MMP10) using HepaRG (AID 2283517)
Procedure, shortened: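 Expression measured by TaqMan qRT-PCR with ACTB/GAPDH/POLR2A normalisation after 48 h chemical exposure of HepaRG cells. Eight half-log concentrations, top 100 uM, 0.5% DMSO vehicle, duplicates; gain or loss fitted against vehicle.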

MYC, MYC (gene 4609) = assay: LTEA_HepaRG_MYC: Life Technologies and Expression Analysis (LTEA) Assay for MYC using HepaRG (AID 2283518)
Procedure, shortened: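 Differentiated HepaRG cells exposed 48 h in serum-free induction medium to 8 concentrations (top 100 uM, half-log steps; 0.5% DMSO), duplicate. MYC mRNA measured by Fluidigm qRT-PCR, normalized to ACTB, GAPDH, POLR2A; bidirectional fit versus DMSO.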

[8] = read-out: matrix metalloproteinase-3 (MMP3), MMP3 (gene 4314); assay: LTEA_HepaRG_MMP3: Life Technologies and Expression Analysis (LTEA) Assay for matrix metalloproteinase-3 (MMP3) using HepaRG (AID 2283519)
Method: LTEA_HepaRG is a cell based, multiplexed-readout assay that uses HepaRG, a human liver cell line, with measurements taken at 48 hours after chemical dosing on a 96-well plate.LTEA_HepaRG_MMP3 is one of 102 assay component(s) measured in the LTEA HepaRG cell culture assay. It is a marker of Fibrosis.Data from the assay component LTEA_HepaRG_MMP3 was analyzed into 1 endpoint. This assay endpoint, LTEA_HepaRG_MMP3, was analyzed with bidirectional fitting relative to DMSO as the negative control and baseline of activity. Using a type of inducible reporter, measures of mRNA induction for gain or loss-of-signal activity can be used to understand regulation of transcription factor activity. To generalize the intended target to other relatable targets, this assay endpoint is annotated to the protease intended target family, where the subfamily is matrix metalloproteinase.
A total of 1060 chemcials from the ToxCast library were tested in eight-point concentration-response experiments. Cell culture and cytotoxicity assays were conducted at Thermo Fisher Scientific's Custom Services facility (Madison, WI). […] Fluidigm's 96.96 Dynamic ArrayTM (Fluidigm, Amsterdam, the Netherlands) technology was used for gene expression analyses by quantitative reverse transcription polymerase chain reaction (qRT-PCR, performed by Quintiles/Expression Analysis, Durham, NC)89. […]

[9] = read-out: Paternally Expressed 10 (PEG10), PEG10 (gene 23089); assay: LTEA_HepaRG_PEG10: Life Technologies and Expression Analysis (LTEA) Assay for Paternally Expressed 10 (PEG10) using HepaRG (AID 2283520)
Procedure, shortened: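 qRT-PCR read-out: PEG10 mRNA normalised to three housekeeping genes, fitted bidirectionally against 0.5% DMSO vehicle. HepaRG cells received test chemicals for 48 h in serum-free induction medium, 8 points, top 100 uM, half-log steps.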

Measured: outcome

O=C(O)c1ccc([N+](=O)[O-])cc1
inactive: [1] | [2] | [3] | [4] | [5] | [6] | [7] | MYC, MYC (gene 4609) | [8] | [9]
